Bioassay records deposited in PubChem by National Center for Advancing Translational Sciences (NCATS).
Most compounds without a hit are left out; they make up all but 2.4% or so of the library.
POLK inh: DNA polymerase kappa (human) inhibition. hit rate 0.53% among 400,000. AID 588579. purified Pol kappa, fluorescent DNA synthesis assay, 10 min. Q9UBT6. Potency, µM (series often up to 107 µM), for inactives: at the highest dose activity, negative = inhibition, hits mostly inhibitors; further: on the % scale 0 is the no-effect control and ±100 the full control effect
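Readout: fluorescence, taken kinetically at 0 and 10 min. Conditions: 10 nM Pol kappa, 15 min RT compound preincubation, 50 nM substrate final. Controls: enzyme-free buffer wells.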
FEN1 inhibitor: blocks human flap endonuclease 1 | Recombinant FEN1 flap cleavage, fluorescence, 15 min | P39748 | hit rate 0.35% among 390,000 | Potency, µM (highest dose often 114 µM), for inactives: at the top dose activity change, negative = inhibition, actives largely listed as inhibitors; further: on the % scale 0 is the no-effect control and ±100 the full control effect; nearly all actives have a fitted effect of over 65% in size
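Potency values derive from four-parameter Hill fits of normalized qHTS data. The reaction used 10 nM FEN1 preincubated 15 min at room temperature with compound, then 50 nM DNA substrate, read at 0 and 15 min.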
Pol iota inh: inhibitors of human DNA polymerase iota | Q9UNA4 | Pol iota fluorescent replication assay, 10 min | Potency, µM (series often up to 115 µM), inactives show at the highest dose activity, negative = inhibition, usual class: inhibitors | hit rate 1% among 390,000 | AID 588590
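Fluorescent replication assay read twice, at 0 min and 10 min after adding 50 nM (final) substrate. Enzyme (10 nM) and compounds were first incubated 15 min at room temperature; enzyme-free buffer wells were negative controls.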
Pol eta inh: DNA polymerase eta (human) inhibition; Q9Y253; recombinant Pol eta, fluorescent DNA replication assay; Potency, µM (top dose mostly 114 µM), for inactives: at the top dose activity change, negative = inhibition, usual class: inhibitors; hit rate 1.2% among 390,000; AID 588591; further: on the % scale 0 is the no-effect control and ±100 the full control effect
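Pol eta at 10 nM preincubated with compounds 15 min at room temperature; reaction started with fluorescent substrate (50 nM final) and read kinetically at 0 and 10 min.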
POLB inh: DNA polymerase beta (human) inhibition | P06746 | Pol beta primer extension/strand displacement, fluorescence kinetic | Potency, µM (series often up to 114 µM), without a hit: at the highest dose activity change, negative = inhibition, most hits filed as inhibitors | hit rate 1.3% among 340,000 | AID 485314; further: on the % scale 0 is the no-effect control and ±100 the full control effect
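Pol beta (10 nM) was preincubated with compound for 15 min at room temperature. The reaction was then started with 50 nM substrate and read immediately and after a further 10 min at room temperature.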
WRN inhibitor: WRN helicase (human) inhibition | Q14191 | Potency, µM (doses to about 114 µM), without a hit: at the highest dose activity change, negative = inhibition, actives largely listed as inhibitors | hit rate 0.46% among 360,000 | WRN helicase unwinding, fluorescent forked duplex, kinetic | AID 651768; further: on the % scale 0 is the no-effect control and ±100 the full control effect; nearly all actives have a fitted effect of over 55% in size
Target sequence (Q14191 whole entry, looked up): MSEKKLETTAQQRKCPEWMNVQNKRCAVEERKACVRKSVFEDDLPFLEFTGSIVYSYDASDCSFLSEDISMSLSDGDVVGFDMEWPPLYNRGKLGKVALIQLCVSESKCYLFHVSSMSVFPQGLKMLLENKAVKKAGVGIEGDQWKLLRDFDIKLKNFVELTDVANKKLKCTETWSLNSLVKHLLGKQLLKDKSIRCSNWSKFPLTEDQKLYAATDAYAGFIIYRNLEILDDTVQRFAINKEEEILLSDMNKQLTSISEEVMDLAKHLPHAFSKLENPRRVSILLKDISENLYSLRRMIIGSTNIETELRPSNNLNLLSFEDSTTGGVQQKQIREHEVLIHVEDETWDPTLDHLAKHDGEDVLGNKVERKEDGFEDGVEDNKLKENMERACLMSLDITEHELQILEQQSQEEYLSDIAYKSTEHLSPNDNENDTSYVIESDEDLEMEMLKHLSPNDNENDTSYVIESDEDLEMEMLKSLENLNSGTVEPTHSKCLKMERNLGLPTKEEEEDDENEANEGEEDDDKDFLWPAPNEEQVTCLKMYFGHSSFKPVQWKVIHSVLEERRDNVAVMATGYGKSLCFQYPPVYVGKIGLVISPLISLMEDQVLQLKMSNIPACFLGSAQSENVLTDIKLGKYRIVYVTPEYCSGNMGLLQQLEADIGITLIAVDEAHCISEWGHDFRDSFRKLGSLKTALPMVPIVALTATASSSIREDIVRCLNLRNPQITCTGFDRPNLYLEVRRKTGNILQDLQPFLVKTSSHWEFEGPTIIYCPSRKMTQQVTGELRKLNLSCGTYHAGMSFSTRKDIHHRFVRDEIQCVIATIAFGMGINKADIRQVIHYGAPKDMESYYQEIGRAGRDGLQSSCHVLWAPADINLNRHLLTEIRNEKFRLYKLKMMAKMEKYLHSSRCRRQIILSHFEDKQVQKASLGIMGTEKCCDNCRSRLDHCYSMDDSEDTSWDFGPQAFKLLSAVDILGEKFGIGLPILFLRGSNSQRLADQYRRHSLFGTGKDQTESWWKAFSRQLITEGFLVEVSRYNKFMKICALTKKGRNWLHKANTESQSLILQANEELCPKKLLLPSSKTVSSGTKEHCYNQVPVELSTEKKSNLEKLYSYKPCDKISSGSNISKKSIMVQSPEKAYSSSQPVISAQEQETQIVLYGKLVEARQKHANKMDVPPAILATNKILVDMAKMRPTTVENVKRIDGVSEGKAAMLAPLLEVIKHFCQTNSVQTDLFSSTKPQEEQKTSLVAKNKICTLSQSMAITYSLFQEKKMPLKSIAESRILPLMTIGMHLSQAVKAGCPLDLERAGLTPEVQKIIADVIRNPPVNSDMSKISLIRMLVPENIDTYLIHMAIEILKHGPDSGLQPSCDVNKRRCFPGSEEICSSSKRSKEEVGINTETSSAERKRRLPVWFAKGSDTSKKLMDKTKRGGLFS
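Kinetic red-fluorescence monitoring (525/598 nm) tracks WRN helicase activity after 100 nM fluorophore-quencher forked duplex and 2 mM ATP are added to 20 nM enzyme pretreated 15 min at room temperature with compound.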
* = called active by the depositor; ? = inconclusive; / = no result shown; ! = not confirmed by another sample; [ ] = dose if it differs, or a comment. The call rests on the fitted dose curve; in most records, active means well fitted curve in the direction sought with a large enough effect; inconclusive means small, poorly fitted or top-dose-only effect, or another doubt; inactive means no such curve, though single readings can be large; an effect the other way counts as inactive or inconclusive. Potency means the concentration at half of the fitted maximal effect.

SMILES	POLK inh	FEN1 inhibitor	Pol iota inh	Pol eta inh	POLB inh	WRN inhibitor
CC(C)C[C@@H](C(=O)N[C@@H](Cc1c[nH]c2ccccc12)C(N)=O)N1C[C@]2(CCCN2C(=O)[C@H](Cc2ccccc2)NC(=O)[C@H](Cc2ccccc2)NC(=O)[C@H](CCC(N)=O)NC(=O)[C@H](CCC(N)=O)NC(=O)[C@@H]2CCCN2C(=O)[C@H](CCCCN)NC(=O)[C@@H]2CCCN2C(=O)[C@@H](N)CCCNC(=N)N)CC1=O	18%[60.1 µM]	/	/	/	/	/
O=C(N/N=C/c1ccc([N+](=O)[O-])o1)c1ccc(NS(=O)(=O)c2cccs2)cc1	-34%	?	50µM*	32µM*	?	-10%[11.6 µM]
O=S(=O)(c1ccc(F)cc1F)N1CCN(c2nc(-c3cccs3)nc3ccccc23)CC1	-22%	-1%	-3%	/	/	/
CCC1(CC)C(=O)C2=C3C1[C@H](C(=O)OC)CC(C(=O)OC)C[C@H]3[C@H]1C(=O)N(C)C(=O)[C@H]1[C@H]2C (some centres not stated)	-6%	-1%	-7%	/	/	/
COc1ccc(Nc2cc(C)nc3c(C)c(C)ccc23)cc1	-3%[60.1 µM]	?	-19%	-15%	-27%	/
O=C(O)C(Cc1ccccc1)N1C(=O)/C(=C/c2ccccc2)SC1=S (configuration not stated)	2%	-3%	2%	-21%	2%	1%
O=C(O)c1cccs1	3%	18%	10%	/	/	/
O=C1/C(=C/c2cccnc2)CCC/C1=C\c1cccnc1	4%	2%	45µM*	22µM*	0%	-11%[11.6 µM]
COc1ccc(-c2c[n+]3c4n2CCCCC4=C(c2ccc(Br)cc2)C3)cc1	-2%	1%	?	1%	25µM*	-14%
CCN(CC)C(=O)COC(=O)c1cc(-c2ccc(OC)cc2)nc2ccccc12	-14%	?	-4%	0%	25%	-7%[57.1 µM]
COc1ccc(-c2csc(NC(=O)CSc3nc(C)nc4sc(C(=O)O)c(C)c34)n2)cc1	32µM*	?	?	22µM*	7.1µM*	?
O=c1cc(CN2CCN(Cc3ccccc3)CC2)c2ccc(O)c(O)c2o1	?	0%	?	10µM*	2.5µM*	?
O=C(O)CCN1C(=O)/C(=C/c2ccc(-c3nc4ccccc4s3)o2)SC1=S	?	-6%	?	3.2µM*	25µM*	?
Cc1ccc(-c2nc3cnccn3c2Nc2ccc(C(C)C)cc2)o1	-37%	-29%	?	/	/	/
O=C(N/N=C/c1cccnc1)c1ccccc1OCc1ccc(Cl)cc1	/	/	/	/	3%	/
COC(=O)c1sc(-c2ccc(Cl)cc2)cc1NC(=O)c1ccccc1C(=O)O	-21%	?	33%	?	?	-31%
Cc1ccc(S(=O)(=O)N2CC=C(c3c(C)n(CC(=O)N4CCCC4)c4ccccc34)CC2)cc1C	-15%	-27%	79µM*	-14%	-2%	/
CC1(C)[C@@H](O)CC[C@]2(C)[C@H]3C(=O)C=C4[C@@H]5C[C@@](C)(C(=O)O)CC[C@]5(C)CC[C@@]4(C)[C@]3(C)CC[C@@H]12	34µM*!	4%	13%	-17%	11%	-6%
COc1cc(OC)c(NC(=O)CSc2nc3ccncc3[nH]2)cc1Cl	-12%	-16%	0%	-10%	10%	/
O=C(/C=C/c1ccc(O)cc1)c1ccc(NC2=C(N3CCCCC3)C(=O)c3ccccc3C2=O)cc1	-11%	-5%	28µM*	?	?	-35%
CCOc1ccccc1-n1nnnc1SCC(=O)NC(=O)NCc1ccco1	?	7%	?	?	22µM*	-15%[57.1 µM]
O=C1C=C(Nc2ccccc2)c2ccccc2C1=O	2%	-9%	22µM*	?	-2%	3%[11.6 µM]
Cc1cc(C(=O)CSc2nnnn2C)c(C)n1Cc1ccco1	-7%	-2%	79µM*	7%	?	-9%
CCc1c(C)c2ccc(OC(C)C(=O)NC(Cc3c[nH]c4ccc(O)cc34)C(=O)O)c(C)c2oc1=O (configuration not stated)	-20%	-11%	?	50µM*	36%	-5%
COc1cc(C2c3c(oc4ccccc4c3=O)C(=O)N2c2nccs2)ccc1O (configuration not stated)	-6%	-17%	3%	79µM*	-22%	-18%[11.6 µM]
SMILES	POLK inh	FEN1 inhibitor	Pol iota inh	Pol eta inh	POLB inh	WRN inhibitor
COc1ccc(Cl)cc1N=Nc1ncc[nH]1	3%[19.4 µM]	/	/	/	/	/
Cc1sc2ccccc2[n+]1CCCC[n+]1c(C)sc2ccccc21	3%	4%	-6%	/	/	/
COc1cc(-c2nc3ccccn3c2/N=C/c2ccccc2)ccc1O	-8%[60.1 µM]	2%	?	-21%	-4%	-15%
CO/N=C(/C(=O)N[C@@H]1C(=O)N2C(C(=O)O)=C(CSc3nc(C)c(CC(=O)O)s3)CS[C@H]12)c1csc(N)n1	-3%[19.4 µM]	/	/	/	/	/
Cn1c(N)c(C(=O)COC(=O)c2ccc(Br)o2)c(=O)n(C)c1=O	-11%	3%	28%	-3%	0%	-2%
CCOC(=O)COc1ccc(Br)cc1/C=C/c1[nH]c(=O)[nH]c(=O)c1[N+](=O)[O-]	-9%	?	?	45µM*	56µM*	-6%[11.6 µM]
CCOc1ccc(S(=O)(=O)Nc2ccc3oc(C)c(C(=O)OCCOC)c3c2)cc1	-7%[60.1 µM]	2%	12%	-24%	-24%	/
N#C/C(=C/c1ccco1)c1nc2ccccc2s1	-10%	-1%	20%	-15%	-11%	-1%
COc1ccccc1OCC(=O)N/N=C/C=C/c1ccc([N+](=O)[O-])o1	?	-7%	79µM*	?	32µM*	-24%
C(=Nc1cccnc1)c1ccnc2ccccc12	-14%	-2%	27%	/	/	/
O=c1[nH]c(CN2CCc3ccccc32)nc2scc(-c3cccs3)c12	-19%	-18%	-8%	-4%	40µM*	-17%
C#CCOCCOCCOCCNc1nc(N2CCN(C(=O)CCCCCCCCCCNC(=O)Cn3cc(CCCCCN)nn3)CC2)nc(N2CCN(C(=O)CCCCCCCCCCNC(=O)[C@H]([C@@H](C)CC)n3cc(CCCCN=C(N)N)nn3)CC2)n1	19%	20µM*	?	79µM*	/	32µM*
CCOc1ccc(C(=O)Nc2cc(NC(=O)c3ccco3)ccc2OC)cc1Br	-10%[60.1 µM]	29%	-2%	-24%	-12%	/
CCOc1[nH]c(/N=C/c2ccc(OC)cc2)c(C#N)c1C#N	-22%	79µM*	?	/	/	/
COc1ccc(C2=Nn3c(nnc3-c3ccco3)SC2)cc1	5%	-9%	-4%	-8%	-1%	-5%
Cc1ccc(NS(=O)(=O)c2cc([N+](=O)[O-])ccc2NNC(=S)Nc2cccc(Cl)c2)c(C)c1	-31%	?	-8%	40µM*	?	?
Cc1nc(/N=C(\N)NC(=O)c2ccccc2)nc2ccccc12	-10%	5%	?	-6%	-11%	-3%
COc1ccc(CCNC(=O)c2cc3c(=O)n4ccccc4nc3n(CCCN3CCOCC3)c2=N)cc1OC	-15%	-11%	?	-24%	35µM*	7%
O=C(Nc1ccccc1Sc1ccccc1)c1cnn2c1NC(=C1CC1)C=C2C(F)F	-9%	-20%	-29%	/	/	/
COc1ccc(-n2nc(C(=O)N3CCC(N4CCCCC4)CC3)c3c4ccccc4n(C)c3c2=O)cc1	-11%	89µM*	41%	-5%	1%	-7%
